Data from the supplement of paper PMC6279402.
Where a name gives a salt, the structure may show the parent alone. ± gives the standard deviation of the averaged measurements.

Test system: A549
Experiment: relative viability (normalised to negative control = 1, bortezomib = 0) (fraction); higher = less cytotoxic
Conditions: inflammatory serum-free RHB-A with cytokines + LPS, 5 d + 24 h CellTiter-Blue
Experimental: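 A549 KRAS-mutant NSCLC cells, pre-treated 5 µM GSK126 or vehicle (DMSO), were seeded at 250 cells/well in 384-well plates in serum-free RHB-A medium with inflammatory cytokines/LPS and treated with Selleck kinase inhibitor and NCI oncology compounds at 30 or 300 nM in triplicate, refreshed at 48 h. Viability was read by CellTiter-Blue after 5 d plus 24 h and normalised per plate with cellHTS2 (mean of bortezomib positive control = 0, mean of negative control = 1).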

[1] = compound 30 nM, GSK126 pretreatment: 5 uM GSK126
[2] = compound 30 nM, GSK126 pretreatment: none (vehicle)
[3] = compound 300 nM, GSK126 pretreatment: 5 uM GSK126
[4] = compound 300 nM, GSK126 pretreatment: none (vehicle)

| SMILES | relative viability [1] | relative viability [2] | relative viability [3] | relative viability [4] |
| --- | --- | --- | --- | --- |
| O=C1c2ccccc2-c2n[nH]c3cccc1c23 | 0.785 ± 0.1 | 0.796 ± 0.078 | 0.801 ± 0.075 | 0.894 ± 0.15 |
| N#C/C(=C/c1ccc(O)c(O)c1)C(=O)NCc1ccccc1 [AG-490; Tyrphostin AG 490] | 0.914 ± 0.15 | 0.861 ± 0.1 | 0.879 ± 0.15 | 0.873 ± 0.11 |
| COc1ncc(-c2ccc3nccc(-c4ccnnc4)c3c2)cc1NS(=O)(=O)c1ccc(F)cc1F | 0.0446 ± 0.01 | 0.0459 ± 0.0045 | 0.00279 ± 0.0028 | 0.00434 ± 0.0032 |
| CN(N=O)C(=O)N[C@@H]1[C@@H](O)[C@H](O)[C@@H](CO)O[C@@H]1O [Streptozocin] | 0.985 ± 0.071 | 0.903 ± 0.13 | 1.01 ± 0.15 | 1.08 ± 0.088 |
| COc1cccc(-c2cc(=O)c3ccccc3o2)c1N | 0.734 ± 0.07 | 0.794 ± 0.057 | 0.726 ± 0.19 | 0.825 ± 0.078 |
| CCCS(=O)(=O)Nc1ccc(F)c(C(=O)c2c[nH]c3ncc(-c4ccc(Cl)cc4)cc23)c1F [vemurafenib] | 0.86 ± 0.082 | 0.848 ± 0.071 | 1 ± 0.051 | 1.02 ± 0.061 |
| N#CC1(c2ccc(NC(=O)c3cccnc3NCc3ccncc3)cc2)CCCC1 [Apatinib (YN968D1)] | 0.83 ± 0.072 | 0.853 ± 0.054 | 0.936 ± 0.085 | 0.9943 ± 0.005 |
| CCC1=C[C@@H]2CN(C1)Cc1c([nH]c3ccccc13)[C@@](C(=O)OC)(c1cc3c(cc1OC)N(C)[C@H]1[C@@](O)(C(=O)OC)[C@H](OC(C)=O)[C@]4(CC)C=CCN5CC[C@]31[C@@H]54)C2 [Vinorelbine tartrate] | 0.403 ± 0.049 | 0.444 ± 0.021 | 0.376 ± 0.056 | 0.307 ± 0.025 |
| CC(=O)O[C@H]1C(=O)[C@@]2(C)[C@H]([C@H](OC(=O)c3ccccc3)[C@]3(O)C[C@H](OC(=O)[C@H](O)[C@@H](NC(=O)c4ccccc4)c4ccccc4)C(C)=C1C3(C)C)[C@]1(OC(C)=O)CO[C@@H]1C[C@@H]2O [Paclitaxel; Taxol] | 0.391 ± 0.044 | 0.242 ± 0.009 | 0.368 ± 0.077 | 0.301 ± 0.048 |
| Cn1c(Nc2ccc(C(F)(F)F)cc2)nc2cc(Oc3ccnc(-c4ncc(C(F)(F)F)[nH]4)c3)ccc21 | 0.826 ± 0.12 | 0.699 ± 0.17 | 0.427 ± 0.11 | 0.347 ± 0.037 |
